Source: PubChem
Hits are enriched below; roughly 2.5% of the tested compounds scored in any of these assays.
NFkB binder: binders of NF-kB p50 subunit, primary screen, biochemical, small molecule microarray, anti-His fluorescence. 17,000 tested, 1.3% active. anti-His fluorescence binding. calls only. Nuclear factor NF-kappa-B p105 subunit (Homo sapiens), P19838;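 active = spot fluorescence over background significantly raised, with a chance value under 7% in all four replicate spots of the compound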;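 also: probe protein is his-tagged human p50 processed subunit at 1 µg/ml; raw spot fluorescence signals with no normalization applied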
STAT3 SMM: STAT3 binders, primary screen, biochemical, small molecule microarray, single point, set 2; His-STAT3 binding, anti-His fluorescence; calls only; 17,000 tested, 0.2% active;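 active = compounds whose four printed spots each show fluorescence over background unusually high for their array block, chance value under 7%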
c-Myc SMM: binders of human c-Myc, primary screen, biochemical, small molecule microarray, anti-His fluorescence; His-c-Myc binding; calls only; 17,000 tested, 1.5% active;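 active = spot fluorescence over background with P-value below 7% in all four replicate spots, showing protein binding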;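 also: score is binary with 100 for all four spots passing and 0 otherwise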
Target sequence (P01106 whole entry, looked up): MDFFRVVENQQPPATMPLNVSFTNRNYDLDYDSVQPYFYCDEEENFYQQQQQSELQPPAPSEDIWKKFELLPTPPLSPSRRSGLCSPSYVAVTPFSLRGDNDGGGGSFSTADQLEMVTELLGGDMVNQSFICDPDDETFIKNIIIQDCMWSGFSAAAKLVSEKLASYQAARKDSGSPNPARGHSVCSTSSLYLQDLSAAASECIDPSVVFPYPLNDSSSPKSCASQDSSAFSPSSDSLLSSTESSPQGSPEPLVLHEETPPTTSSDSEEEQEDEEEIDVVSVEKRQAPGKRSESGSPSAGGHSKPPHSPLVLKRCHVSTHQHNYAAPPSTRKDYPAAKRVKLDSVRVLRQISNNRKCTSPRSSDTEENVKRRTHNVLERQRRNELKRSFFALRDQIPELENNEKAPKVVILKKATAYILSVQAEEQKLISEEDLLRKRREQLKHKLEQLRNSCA
p53 mut binder: binders of human mutant p53, primary screen, biochemical, small molecule microarray, anti-GST fluorescence; small molecule microarray binding; mutant tumor protein p53 (GST-tagged), Homo sapiens; AID 624136, 2012; calls only; 17,000 tested, 0.4% active;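 active = compounds whose four printed spots each glow above background more than chance allows, each with a p-value under 7%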
Numbers without * were called inactive; i = inactive; + = active, no number.

SMILES	NFkB binder	STAT3 SMM	c-Myc SMM	p53 mut binder
O=[N+]([O-])c1ccc(NCCNC(=S)Nc2ccc(Cl)cc2)nc1	i	i	i	i
CC(C)(C)NC(=O)CN(c1ccc2c3c(cccc13)CC2)S(C)(=O)=O	i	i	i	i
CC(C)=CCc1c(O)c(CC=C(C)C)c2c(c1O)C(=O)CC(c1ccccc1)O2 (stereo unspecified)	i	i	+	i
CCN(CC(=O)Nc1cccc(SC)c1)S(=O)(=O)c1ccc(C)cc1	i	i	i	i
COc1cc(NC(=O)CS(=O)(=O)Cc2ccccc2)c(OC)cc1Cl	i	i	i	i
C[C@@H]1CN([C@@H](C)CO)C(=O)c2cc(NC(=O)Cc3ccccc3)ccc2O[C@@H](C)CCCCO[C@@H]1CN(C)C(=O)CCC(F)(F)F	i	i	i	i
C[C@H](CO)N1C[C@H](C)[C@@H](CN(C)C(=O)CCC(F)(F)F)OCCCC[C@H](C)Oc2ccc(NS(=O)(=O)c3ccc(F)cc3)cc2C1=O	+	i	+	i
O=C1O[C@H](c2ccccc2)[C@H](c2ccccc2)N2[C@H]1[C@@H](C(=O)N1CCN(c3ncccn3)CC1)[C@]1(C(=O)Nc3ccc(C#CC4=CCCCC4)cc31)[C@H]2c1ccc(OCCO)cc1	i	i	i	i
COC(=O)c1ccc2c(=O)n(CCc3cnc[nH]3)c(=S)[nH]c2c1	i	i	i	i
C[C@@H]1CN([C@H](C)CO)C(=O)c2cccc(NC(=O)NC3CCCCC3)c2O[C@@H]1CN(C)C(=O)Nc1ccc(C(F)(F)F)cc1	i	i	i	i
O=C(Cn1cc(CN2C(=O)COC[C@H]2c2ccccc2)nn1)Nc1nccs1	i	i	i	+
c1ccc(Cn2ccnc2SCc2nnc(-c3ccccc3)o2)cc1	i	i	+	+
COc1cc(S(=O)(=O)n2nnc3ccccc32)c(OC)cc1Cl	i	i	+	i
C[C@@H]1CN([C@@H](C)CO)C(=O)c2cccc(NC(=O)Nc3ccc(C(F)(F)F)cc3)c2O[C@@H]1CN(C)CC1CC1	i	i	i	i
C[C@@H]1CN([C@H](C)CO)C(=O)c2cccc(NC(=O)Nc3ccc(C(F)(F)F)cc3)c2O[C@@H]1CN(C)C(=O)NC1CCCCC1	+	i	+	i
COc1cccc(CN2CCN(C(=O)c3cc(-c4ccccn4)nc4ccc(Cl)cc34)CC2)c1	i	i	i	+
C[C@@H]1CCCCO[C@H](CN(C)C(=O)CCC(F)(F)F)[C@H](C)CN([C@@H](C)CO)C(=O)c2cc(NC(=O)Cc3ccccc3)ccc2O1	+	i	+	i
Cc1noc(C)c1NC(=O)Nc1ccc2c(c1)C(=O)N([C@H](C)CO)C[C@H](C)[C@H](CN(C)C(=O)C1CCCCC1)OCCCC[C@H](C)O2	i	+	i	i
O=C(/C=C/c1ccc(O)cc1)CC(=O)/C=C/c1ccc(O)cc1	i	i	i	i
COc1cc2c(c3c1C(=O)C[C@H](c1ccccc1)O3)C=CC(C)(C)O2	i	i	i	i
CSCC(NS(=O)(=O)c1ccc(Br)cc1)C(=O)O (stereo unspecified)	+	i	+	i
Cc1ccc(-c2noc(CCC(=O)NC(C)(C)C)n2)cc1	i	i	i	i
CCOc1ccccc1CNCCN1CCOCC1	i	i	+	i
C[C@H](CO)N1C[C@H](C)[C@H](CN(C)Cc2ccccc2)OCCCC[C@H](C)Oc2ccc(NC(=O)CCCN(C)C)cc2C1=O	+	i	i	i
COc1cccc2cc(-c3nnc(SCC(=O)N4c5ccccc5Sc5ccccc54)n3C)oc12	i	i	i	i
SMILES	NFkB binder	STAT3 SMM	c-Myc SMM	p53 mut binder
CC(=O)Nc1ccccc1NC(=O)COc1cc(Cl)c(Cl)cc1Cl	i	i	i	i
Cc1noc(C)c1NC(=O)Nc1ccc2c(c1)C(=O)N([C@H](C)CO)C[C@H](C)[C@@H](CN(C)C(=O)C1CCCCC1)OCCCC[C@@H](C)O2	i	i	i	i
COc1ccc(C#Cc2ccc3c(c2)[C@]2(C(=O)N3)[C@H](c3ccc(OCCO)cc3)N3[C@H](c4ccccc4)[C@H](c4ccccc4)OC(=O)[C@H]3[C@@H]2C(=O)N2CCc3cc(OC)c(OC)cc3C2)cc1	+	i	i	i
CC1CCC2(NC1)OC1CC3C4CC=C5CC(O[C@@H]6O[C@H](CO)[C@@H](O[C@@H]7O[C@@H](C)[C@H](O)[C@@H](O)[C@H]7O)[C@H](O)[C@H]6O)CCC5(C)C4CCC3(C)C1C2C (stereo partly specified)	+	i	i	i
Cc1ccc(S(=O)(=O)N2Cc3ccccc3CC2C(=O)Nc2sc3c(c2C#N)CCCC3)cc1 (stereo unspecified)	i	i	i	i
C/C=C/C1=C(Cl)C(=O)[C@@H](O)[C@@]1(O)C(=O)OC	+	i	i	i
CC1CCc2c(sc3nnn(CC(=O)Nc4cc(Cl)ccc4Cl)c(=O)c23)C1 (stereo unspecified)	i	i	i	i
CCOc1ccc(Oc2nc(N3CCOCC3)nc(N3CCOCC3)n2)nn1	i	i	i	i
C[C@@H]1CN([C@@H](C)CO)C(=O)Cc2cc(NS(=O)(=O)c3ccc(Cl)cc3)ccc2O[C@@H]1CN(C)C(=O)Nc1ccc(F)cc1	+	i	+	i
Cn1c(SCC(=O)Nc2ccccc2F)nnc1-c1ccccc1	i	i	i	i
COc1ccc(OCC(=O)Nc2ccccc2-c2nc3ccccc3s2)cc1	i	i	i	i
CCCN(C)C[C@@H]1OCCCC[C@@H](C)Oc2ccc(NC(=O)Nc3ccc(F)cc3)cc2C(=O)N([C@H](C)CO)C[C@H]1C	+	i	i	i
O=C1O[C@H](c2ccccc2)[C@H](c2ccccc2)N2[C@H]1[C@@H](C(=O)N1CCCCCCC1)[C@]1(C(=O)Nc3ccc(C#CC4=CCCCC4)cc31)[C@H]2c1ccc(OCCO)cc1	+	i	+	+
C[C@@H]1CN([C@@H](C)CO)C(=O)c2cc(NC(=O)CCC(F)(F)F)ccc2O[C@@H](C)CCCCO[C@@H]1CN(C)C(=O)CCC(F)(F)F	+	i	+	i
COc1cc(OC)c(C2=NOC(C(=O)NCc3ccco3)C2)cc1Cl (stereo unspecified)	i	i	i	i
Cc1cc(S(=O)(=O)NCC(=O)O)ccc1F	i	i	+	i
C=CCN1Cc2ccccc2[C@H]2OC(c3ccc(OCCCO)cc3)=N[C@@]2(CC=C)C1=O	i	i	i	+
